{"source": "PubChem BioAssay (NCI)", "note": "The panel holds about 79,000 compounds, 15% with a hit somewhere; the sample as a whole holds those more often. Active and inactive are the calls of the source. Rule as the data show it: active = growth inhibition above about 70%; inactive = the rest.", "data": [{"experiment": "NCI Yeast Anticancer Drug Screen. Data for the mlh1 rad18 strain (AID 175)", "conditions": "S. cerevisiae mlh1 rad18 strain growth inhibition, stronger effect = higher value; at 50.0 µM unless noted", "summary_of_the_method": "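Vehicle-treated cultures served as the reference for growth inhibition in a yeast strain carrying DNA damage repair alterations exposed to each compound.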", "values": [{"compound": "CC(=O)Nc1ccc(S(=O)(=O)O)c(OC(C)=O)c1", "growth inhibition": "19.1% (inactive)"}, {"compound": "CN(C)CCN1CC2Cc3ccccc3C1c1ccccc12", "note": "(stereo not given)", "growth inhibition": "9.1% (inactive)"}, {"compound": "COc1cc(/C=N/NC(=O)c2ccccc2NC(=O)c2ccccc2)ccc1O", "growth inhibition": "30.9% (inactive)"}, {"compound": "NC(=S)Cc1ccncc1", "growth inhibition": "2.65% (inactive)"}, {"compound": "COc1ccc2nc3cc(Cl)ccc3c(SCC(=O)Nc3ccccc3-c3ccccc3NC(=O)CSc3c4ccc(Cl)cc4nc4ccc(OC)cc34)c2c1", "growth inhibition": "7.8% (inactive)"}, {"compound": "COC1C(CO)OC(O)C(O)C1O", "note": "(stereo not given)", "growth inhibition": "4% (inactive)"}, {"compound": "CCNC(=O)Nc1cccc(C)n1", "growth inhibition": "19.4% (inactive)"}, {"compound": "CCCCCCCCCCCCC(C)O", "note": "(stereo not given)", "growth inhibition": "-24.8% (inactive)"}, {"compound": "COc1ccc(C2=Nc3c(nc(OC)[nH]c3=O)NC(c3ccccc3)C2)cc1", "note": "(stereo not given)", "growth inhibition": "-21.8% (inactive)"}, {"compound": "CO[C@@H]1C2=CC=CC=C[C@H]2n2c(=O)n(-c3ccccc3)c(=O)n21", "growth inhibition": "13.2% (inactive)"}, {"compound": "CC1(C)OCC2OC3(c4nc(C#N)c(N)o4)OC(C)(C)OC3C2O1", "note": "(stereo not given)", "growth inhibition": "-75% (inactive)"}, {"compound": "O=C1C2CCC2C(=O)N1c1ccc2ccccc2c1", "note": "(stereo not given)", "growth inhibition": "6.75% (inactive)"}, {"compound": "CC1(C)C2(Cl)C(Cl)=C(Cl)C13C(Cl)(c1ccc([N+](=O)[O-])cc1C1(Cl)C(Cl)(Cl)C4(Cl)C(Cl)=C(Cl)C13C4(C)C)C2(Cl)Cl", "note": "(stereo not given)", "growth inhibition": "13% (inactive)"}, {"compound": "CCCCCCCCCCCCCCCCNC(=O)C(=O)/C=C(\\O)c1ccc(C)cc1", "growth inhibition": "1.4% (inactive)"}, {"compound": "NS(=O)(=O)c1ccc(N=Nc2ncccc2O)cc1", "growth inhibition": "20.6% (inactive)"}, {"compound": "O=C(O)C1(F)CC1(c1ccccc1)c1ccccc1", "note": "(stereo not given)", "growth inhibition": "-7.8% (inactive)"}, {"compound": "CCCCCCCCCCCC[N+](C)(C)C(C)Cc1ccccc1", "note": "(stereo not given)", "growth inhibition": "99.3% (active)"}, {"compound": "CCOC(OCC)N1C(=O)C2(C(OCC)OCC)CC3C(OC(=O)N3N)c3cccc1c32", "note": "(stereo not given)", "growth inhibition": "-4.4% (inactive)"}, {"compound": "CCCCCC(=O)NNC(=O)CCCCC", "growth inhibition": "15.1% (inactive)"}, {"compound": "COc1cc(C(=O)O)cc(I)c1OC", "growth inhibition": "-8.95% (inactive)"}, {"compound": "CN(Cc1ccc2nc(N)nc(N)c2c1)c1ccc(C(=O)NC(CCC(=O)O)C(=O)O)cc1", "note": "(stereo not given)", "growth inhibition": "33.3% (inactive)"}, {"compound": "COc1ccc(OC(C)C(=O)O)c2c(=O)ccccc12", "note": "(stereo not given)", "growth inhibition": "22.1% (inactive)"}, {"compound": "O=P1(NC23CC4CC(CC(C4)C2)C3)OC(CCl)=NC1c1ccc(C2N=C(CCl)OP2(=O)NC23CC4CC(CC(C4)C2)C3)cc1", "note": "(stereo not given)", "growth inhibition": "-57.2% (inactive)"}, {"compound": "CCCCC/C(=N\\c1nc[nH]c1C(N)=O)OCC", "growth inhibition": "-25.6% (inactive)"}, {"compound": "CC(C)c1ccc(/C(C(=O)O)=C(\\O)C(=O)O)cc1", "growth inhibition": "-7.45% (inactive)"}, {"compound": "O=C1CC(c2ccccc2)N1c1ccccc1", "note": "(stereo not given)", "growth inhibition": "-22.8% (inactive)"}, {"compound": "C=C(C)C(C(=O)OCC)C(=O)OCC", "growth inhibition": "-4.85% (inactive)"}, {"compound": "CO/C(=N\\N=C\\c1ccc(Cl)cc1Cl)c1ccncc1", "growth inhibition": "-54.6% (inactive)"}, {"compound": "COc1ccc2[nH]c3c(C)c4c(c(C)c3c2c1)CN(C)C=C4", "growth inhibition": "8.95% (inactive)"}, {"compound": "O=C(O)C1CCc2ccccc21", "note": "(stereo not given)", "growth inhibition": "-20.1% (inactive)"}, {"compound": "C[N+]1(C)CCc2cc(O)c(O)cc2C1Cc1ccc(O)c(O)c1", "note": "(stereo not given)", "growth inhibition": "10.1% (inactive)"}, {"compound": "CCc1c(CC)c(CC)c(CC)c(CC)c1CC", "growth inhibition": "-31.8% (inactive)"}, {"compound": "CCC1(CC)SC=C(C)NC1=O", "growth inhibition": "6.75% (inactive)"}, {"compound": "CCOC(=O)c1cc2ccccc2cc1N=N", "growth inhibition": "28.8% (inactive)"}, {"compound": "COc1ccc(COC(=O)Nc2ccc(Br)cc2)c(OC)c1", "growth inhibition": "9.55% (inactive)"}, {"compound": "Cc1ncc(CO)c(/C=N\\OCc2cccc(Cl)c2)c1O", "growth inhibition": "9.2% (inactive)"}, {"compound": "N#CCCC(CC#N)N1CCN(CCO)CC1", "note": "(stereo not given)", "growth inhibition": "-39.4% (inactive)"}, {"compound": "C/C(=N\\NC(=O)c1ccncc1)c1cc(Cl)ccc1Cl", "growth inhibition": "8.7% (inactive)"}, {"compound": "COC(=O)/C([O-])=C(\\C(=O)OC)[n+]1cc(Br)cc2ccccc21", "growth inhibition": "-7.4% (inactive)"}, {"compound": "CC1OC(O[C@H]2CC[C@]3(C)[C@H]4CC=C5[C@@H]6[C@@H](C)[C@H](C)CC[C@]6(C(=O)OC6OC(CO)C(O)C(O)C6O)CC[C@@]5(C(=O)O)[C@]4(C)CC[C@H]3C2(C)C)C(O)C(O)C1O", "note": "(stereo not given in full)", "growth inhibition": "-40.5% (inactive)"}]}]}
